Assay outcomes: PubChem, several laboratories
IEC-6 cytotox = cytotoxicity in IEC-6 intestinal epithelial cells, primary screen, cytotoxicity control for KLF5 inhibitor project, cell-based, luminescence. IEC-6 cytotoxicity, luminescence viability. inhibition, % at 5 µM. 290,000 compounds, 0.78% hits. AID 1825, 2009; in the data active = inhibition above about 22%;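 note: 0% = plate median of test compound wells and 100% = cytotoxic reference compound wells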
APP transl inh = inhibitors of APP translation via 5'UTR reporter, primary screen, APP 5'UTR luciferase, SH-SY5Y cells; SH-SY5Y APP 5'UTR-luciferase reporter, luminescence; 190,000 compounds, 0.82% hits; inhibition, % at 2 µM;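 active = inhibition above a set limit, derived from the sample mean plus 3 SD, cut at about 45% in these data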
KLF5 inh = KLF5 expression inhibitors, primary screen, DLD-1 cells, luminescence; DLD-1 KLF5 promoter-luciferase reporter; 290,000 compounds, 0.23% hits; inhibition, % at 5 µM;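 active = inhibition above a per-plate limit of that plate's mean compound inhibition plus 3 SD, cut at about 60% in these data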;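 note: 0% = DMSO wells and 100% = LY294002 at 200 µM; higher means less KLF5 promoter-driven luciferase light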
BaF3 parental = parental Ba/F3 cell viability inhibition, counter-screen for JAK2V617F inhibitor project, murine pro-B, CellTiter-Glo luminescence; CellTiter-Glo ATP luminescence; inhibition, % at 5.6 µM; 220,000 compounds, 1.1% hits; AID 1486, 2009;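 active = inhibition above a per-campaign cutoff, the mean inhibition of all tested compounds plus 3 SD, cut at about 27% in these data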;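 note: 0% = DMSO wells and 100% = JAK Inhibitor I control wells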
Ba/F3 V617F tox = reduced viability of JAK2V617F-dependent Ba/F3 cells, primary screen, JAK2V617F inhibitor project, cell-based, Ba/F3 EpoR-JAK2V617F, luminescence. ATP luminescence. inhibition, % at 5.6 µM. 220,000 compounds, 1.1% hits. AID 1446, 2008;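 active = inhibition above the campaign mean plus 3 SD over all tested compounds, cut at about 24% in these data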;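 note: cytokine-independent growth of Ba/F3 cells driven by EpoR plus mutant JAK2; 0% = DMSO-treated cells and 100% = JAK inhibitor I control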
BaF3 parental 2 = parental Ba/F3 cell viability inhibition, counter-screen for JAK2V617F inhibitor project, murine pro-B, CellTiter-Glo luminescence; shares compounds with Ba/F3 V617F tox; inhibition, % at 5.6 µM; 580 compounds, 31% hits; AID 1520, 2009; cells kept alive by added IL-3;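 active = cell growth inhibition above the hit limit set in the earlier mutant JAK2 cell screen, cut at about 27% in these data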;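 note: plate controls were DMSO-treated cells for no effect and JAK Inhibitor I control wells for full effect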
JAK2V617F confrm = viability loss in Ba/F3 EpoR-JAK2V617F cells, confirmation, JAK2V617F inhibitor project, cell-based, luminescence, triplicate; inhibition, % at 5.6 µM; shares compounds with Ba/F3 V617F tox; CellTiter-Glo luminescence; 580 compounds, 66% hits;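 active = mean inhibition above the hit cutoff derived in the earlier primary screen, cut at about 25% in these data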;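 note: 0% = DMSO-treated cells and 100% = JAK inhibitor I control wells; higher means lower luminescence from reduced cell ATP and viability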
The depositor's hits bear a star; . = no result shown. Only some compounds are listed: those with a hit (about 1.9% of all), similar ones and a draw of the others.

SMILES	IEC-6 cytotox	APP transl inh	KLF5 inh	BaF3 parental	Ba/F3 V617F tox	BaF3 parental 2	JAK2V617F confrm
Clc1ccccc1OCc1nnc(-c2ccccc2Br)o1	1	-95	-119	6	2	.	.
Cc1ccc(SCc2c(C(=O)N/N=C/c3ccc4c(c3)OCO4)nnn2-c2nonc2N)cc1	5	.	-19	.	.	.	.
Cc1ccc(S(=O)(=O)CCC(=O)OCc2ccc(S(=O)(=O)C(C)C)cc2)cc1	-2	-20	-11	0	-3	.	.
O=C(Cn1ncc(Cl)c(Cl)c1=O)NC1CCS(=O)(=O)C1 (centres undefined)	-4	.	-11	-11	-2	.	.
CCOC(=O)c1ccc(NC(=O)NCCc2ccccc2OC)cc1	-2	-27	-1	0	64*	-6	-10
COc1cccc(F)c1C(C[N+](=O)[O-])c1c(N)n(C)c(=O)n(C)c1=O (centres undefined)	9	.	7	6	63*	2	92*
COCCNC(=O)c1c[nH]c2ccc(S(=O)(=O)N3CCc4ccccc43)cc2c1=O	6	3	-1	13	67*	83*	86*
O=C(Cc1cccs1)N/N=C/c1ccccc1	-2	.	-21	0	-4	.	.
O=C(NC1(C(F)(F)F)Oc2ccccc2O1)N1CCCC1	7	15	2	23	40*	10	36*
Nc1nc(=S)c2ncn(C3OC(CO)C(O)C3O)c2[nH]1 (centres undefined)	10	.	-27	25	45*	7	30*
CCOc1ccccc1NC1=CC(=O)CC(c2ccccc2)C1 (centres undefined)	2	-26	-23	5	-2	.	.
COC1(OC)C(/C=C/c2ccc(Cl)cc2)C(C#N)(C#N)C1(OC)OC (centres undefined)	20	10	21	13	81*	2	73*
O=C(c1ccccc1)c1ccccc1N1C(=O)C=CC1=O	7	.	-16	2	32*	-2	26*
O=C(Nc1cc(S(=O)(=O)N2CCOCC2)ccc1N1CCCC1)C1COc2ccccc2O1 (centres undefined)	-3	.	-29	-1	-2	.	.
Cc1ccc(NS(=O)(=O)c2cc3c4c(cccc4c2)C(=O)NC3=O)cc1C	15	.	-1	11	25*	45*	77*
COc1cc(-c2noc(C)c2C#CC2(O)CCCCC2)cc(OC)c1OC	9	.	-2	.	.	.	.
Cc1cc(N/N=C/c2ccccc2O)nc(-c2ccccc2O)n1	15	36	-13	10	0	.	.
COc1ccc(Nc2ccc3c(c2)=NC2(CCCCC2)[N+]=3[O-])cc1	9	49*	-28	2	44*	19	100*
Cc1ccc(-c2nc(C=Nc3ccc(O)cc3)c(O)o2)cc1	5	66*	-11	19	38*	28*	83*
CCCn1c(CN2CCN(C(C)=O)CC2)nc2cc(S(=O)(=O)N(C)C)ccc21	8	.	-6	.	.	.	.
COc1ccccc1N1CCN(CCCn2c(=S)[nH]c3ccccc3c2=O)CC1	8	.	-24	.	.	.	.
Cc1ccc(S(=O)(=O)N2CCOCC2)c(C)c1-n1cnnn1	-1	-102	-6	2	-2	.	.
CCOC(=O)c1ccc(NC(=S)NCCC2=CCCCC2)cc1	3	12	5	-3	81*	-5	-14
COC(=O)c1[nH]c2ccc(Br)cc2c1NC(=O)CN1CCN(C2CCCCC2)CC1	9	-8	-23	11	46*	2	4
O=C(NNC1=NS(=O)(=O)c2ccccc21)C1CC(=O)N(c2ccccc2)C1 (centres undefined)	3	27	-22	9	5	.	.
SMILES	IEC-6 cytotox	APP transl inh	KLF5 inh	BaF3 parental	Ba/F3 V617F tox	BaF3 parental 2	JAK2V617F confrm
O=C(Nc1nc(-c2ccc(Cl)cc2Cl)cs1)C1CCCO1 (centres undefined)	-1	1	-26	0	28*	-1	2
Cc1ccccc1N=Nc1c(C)[nH]n(-c2ccccc2)c1=O	-1	7	-43	6	-1	.	.
COC(=O)NNC(=O)COc1ccc(Br)c(C)c1	1	-1	-8	3	0	.	.
Cc1ccc(Cl)cc1N1CCN(CC(O)COCc2ccco2)CC1 (centres undefined)	6	-28	-14	10	98*	-6	0
CCOC(=O)C(CC)/C(C)=N/NC(=O)c1ccccc1[N+](=O)[O-] (centres undefined)	-2	-19	4	8	5	.	.
O=C(NCC1CCCO1)c1cccc(N2C(=O)C3C4C=CC(C4)C3C2=O)c1 (centres undefined)	-6	-4	-12	1	96*	-6	-5
Cc1nc(Nc2ccc3c(c2)OCCO3)c2oc3ccccc3c2n1	20	-15	-43	7	59*	-5	3
O=C(OCn1ncc(Cl)c(Cl)c1=O)c1ccccc1Cl	89*	87*	-10	-7	26*	6	98*
O=C(O)c1ccc(CSc2nnc(-c3ccccc3Br)o2)cc1	6	.	-32	.	.	.	.
Cn1c(SCC(=O)NNC(=O)Nc2ccc(Cl)cc2)nnc1-c1ccccc1	-6	.	-3	5	-2	.	.
COc1ccc2c(c1)-c1ccccc1S(=O)(=O)N2C(C)=O	-2	0	-21	8	1	.	.
COc1ccc(-c2cc(N)n(S(=O)(=O)c3c(F)c(F)c(F)c(F)c3F)n2)cc1OC	8	-16	20	23	45*	93*	93*
COc1ccc(CCN(C)C(=O)C2CCN(Cc3cccc(OC)c3OC)CC2)cc1OC	2	-22	-23	-1	31*	-1	-2
OC1(c2ccc(Cl)c(Cl)c2)C[n+]2ccccc2N1Cc1ccccc1 (centres undefined)	0	.	-10	3	34*	12	48*
CN(C)c1nc(N2CCN(c3ccc(F)cc3)CC2)c(C#N)c(=O)o1	0	4	-2	13	28*	-3	-8
CCOC(=O)/C=C/S(=O)(=O)c1ccc(NC(C)=O)cc1	5	74*	-15	4	58*	21	24*
Cc1ccc(/C=[N+](\[O-])c2ccc(N(C)C)cc2)c2nsnc12	5	61*	-51	5	47*	-1	-3
COc1ccc(C)cc1NC(=O)C1CCN(C(=O)Cc2ccccc2)CC1	2	2	1	8	41*	0	4
CCN(CC)CCNC(=O)CN1C(=O)COc2ccc(S(=O)(=O)N3CCOCC3)cc21	2	.	-14	.	.	.	.
COc1cc(/C=C2\SC(=S)N(CC(=O)NC(C)(C)C)C2=O)cc(OC)c1OC	5	4	-12	5	102*	-7	9
